# The supplement of paper PMC4709259
# Counter-ions that a name gives are not always drawn. ± gives the standard deviation.
# Key:
# Jurkat [1] = assay: mean cell size (FSC-A) relative to DMSO control (fraction of control); higher = larger cells; conditions: 48 h
# Summary of the method: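 Jurkat cells seeded at 600 cells/µl were incubated 1 h, then exposed for 48h to the Enzo Screen-Well FDA Approved Drug Library v2.0 at 25µM in 0.9% (v/v) final DMSO. Drugs that cut counts below 20% of controls were diluted 10-fold and retested, down to 25nM. Cell count and mean cell size (forward scatter area) were read on an Accuri C6 flow cytometer, relative to solvent-only controls. Plates held 6-12 controls; values are means of 3 biological replicates.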
# Jurkat [2] = assay: cell count relative to DMSO control (fraction of control); higher = more cells (less growth inhibition); conditions: 48 h
compound,measurement,setting,value
O=C1Nc2ccc(Cl)cc2[C@@](C#CC2CC2)(C(F)(F)F)O1 [Efavirenz] (concentration: 25 µM),mean cell size,Jurkat [1],0.9 ± 0.017
same,cell count,Jurkat [2],0.628 ± 0.019
Cc1ccc(NC(=O)c2ccc(CN3CCN(C)CC3)cc2)cc1Nc1nccc(-c2cccnc2)n1 [Imatinib Mesylate] (concentration: 25 µM),mean cell size,Jurkat [1],0.968 ± 0.032
same,cell count,Jurkat [2],0.589 ± 0.07
C[C@H]1c2cccc(O)c2C(O)=C2C(=O)[C@]3(O)C(O)=C(C(N)=O)C(=O)[C@@H](N(C)C)[C@@H]3[C@@H](O)[C@@H]21 [Doxycycline Monohydrate] (concentration: 25 µM),mean cell size,Jurkat [1],0.861 ± 0.021
same,cell count,Jurkat [2],0.266 ± 0.051
CC(C)(C)NC(=O)[C@@H]1CN(Cc2cccnc2)CCN1C[C@@H](O)C[C@@H](Cc1ccccc1)C(=O)N[C@H]1c2ccccc2C[C@H]1O [Indinavir] (concentration: 25 µM),mean cell size,Jurkat [1],0.93 ± 0.056
same,cell count,Jurkat [2],0.539 ± 0.068
CN/C(=N\CCSCc1nc[nH]c1C)NC#N [Cimetidine] (concentration: 25 µM),mean cell size,Jurkat [1],1.02 ± 0.072
same,cell count,Jurkat [2],0.733 ± 0.17
C#CCN[C@@H]1CCc2ccccc21 [Rasagiline Mesylate] (concentration: 25 µM),mean cell size,Jurkat [1],1.03 ± 0.024
same,cell count,Jurkat [2],1.01 ± 0.058
CC1(C)O[C@@H]2C[C@H]3[C@@H]4CCC5=CC(=O)C=C[C@]5(C)[C@H]4[C@@H](O)C[C@]3(C)[C@]2(C(=O)CO)O1 [Desonide] (concentration: 25 µM),mean cell size,Jurkat [1],0.948 ± 0.027
same,cell count,Jurkat [2],0.857 ± 0.014
COC(=O)C1=C(C)NC(C)=C(C(=O)OC(C)C)C1c1cccc2nonc12 (stereo unspecified) [Isradipine] (concentration: 25 µM),mean cell size,Jurkat [1],0.924 ± 0.03
same,cell count,Jurkat [2],1.13 ± 0.13
Cc1cc(C(=O)NNCc2ccccc2)no1 [Isocarboxazid] (concentration: 25 µM),mean cell size,Jurkat [1],0.965 ± 0.057
same,cell count,Jurkat [2],0.735 ± 0.1
Nc1ccc(C(=O)NCC(=O)O)cc1 [Aminohippurate·Na] (concentration: 25 µM),mean cell size,Jurkat [1],0.995 ± 0.044
same,cell count,Jurkat [2],0.792 ± 0.089
CN(C)CCCN1c2ccccc2CCc2ccc(Cl)cc21 [Clomipramine·HCl] (concentration: 25 µM),mean cell size,Jurkat [1],0.961 ± 0.035
same,cell count,Jurkat [2],0.4539 ± 0.0031
CO[C@H]1C[C@@H]2CC[C@@H](C)[C@@](O)(O2)C(=O)C(=O)N2CCCC[C@H]2C(=O)O[C@H]([C@H](C)C[C@@H]2CC[C@@H](OCCO)[C@H](OC)C2)CC(=O)[C@H](C)/C=C(\C)[C@@H](O)[C@@H](OC)C(=O)[C@H](C)C[C@H](C)/C=C/C=C/C=C/1C [Everolimus] (concentration: 2.5 µM),mean cell size,Jurkat [1],0.761 ± 0.015
same,cell count,Jurkat [2],0.552 ± 0.072
N=C(N)NCCCC[C@@H]1NC(=O)CCSSC[C@@H](C(N)=O)NC(=O)[C@@H]2CCCN2C(=O)[C@H](Cc2c[nH]c3ccccc23)NC(=O)[C@H](CC(=O)O)NC(=O)CNC1=O [Eptifibatide] (concentration: 25 µM),mean cell size,Jurkat [1],0.988 ± 0.031
same,cell count,Jurkat [2],0.933 ± 0.11
COc1cc([C@@H]2c3cc4c(cc3[C@@H](O[C@@H]3O[C@@H]5CO[C@@H](C)O[C@H]5[C@H](O)[C@H]3O)[C@H]3COC(=O)[C@H]23)OCO4)cc(OC)c1O [Etoposide] (concentration: 250 nM),mean cell size,Jurkat [1],1.25 ± 0.076
same,cell count,Jurkat [2],0.243 ± 0.051
Cc1cc(NS(=O)(=O)c2ccc(N)cc2)no1 [Sulfamethoxazole] (concentration: 25 µM),mean cell size,Jurkat [1],0.962 ± 0.036
same,cell count,Jurkat [2],0.809 ± 0.063
C[N+]1(C)CCC(OC(=O)C(O)(c2ccccc2)C2CCCC2)C1 (stereo unspecified) [Glycopyrrolate Iodide] (concentration: 25 µM),mean cell size,Jurkat [1],0.995 ± 0.037
same,cell count,Jurkat [2],0.838 ± 0.061
COc1ccc2cc(CCC(C)=O)ccc2c1 [Nabumetone] (concentration: 25 µM),mean cell size,Jurkat [1],0.938 ± 0.032
same,cell count,Jurkat [2],0.888 ± 0.058
COc1ccnc(C[S+]([O-])c2nc3cc(OC(F)F)ccc3[nH]2)c1OC (stereo unspecified) [Pantoprazole] (concentration: 25 µM),mean cell size,Jurkat [1],0.9065 ± 0.0044
same,cell count,Jurkat [2],0.85 ± 0.034
C[C@@H]1C[C@H]2[C@@H]3CCC4=CC(=O)C=C[C@]4(C)[C@@]3(Cl)[C@@H](O)C[C@]2(C)[C@@]1(OC(=O)c1ccco1)C(=O)CCl [Mometasone Furoate] (concentration: 25 µM),mean cell size,Jurkat [1],0.915 ± 0.037
same,cell count,Jurkat [2],0.47 ± 0.17
C=CC(N)CCC(=O)O (stereo unspecified) [Vigabatrin] (concentration: 25 µM),mean cell size,Jurkat [1],1.002 ± 0.0073
same,cell count,Jurkat [2],0.829 ± 0.075
N[C@@H](Cc1cc(I)c(Oc2ccc(O)c(I)c2)c(I)c1)C(=O)O [Liothyronine·Na] (concentration: 25 µM),mean cell size,Jurkat [1],0.966 ± 0.02
same,cell count,Jurkat [2],0.648 ± 0.15
O=P(O)(O)C(O)(Cn1ccnc1)P(=O)(O)O [Zoledronic Acid Monohydrate] (concentration: 25 µM),mean cell size,Jurkat [1],0.938 ± 0.031
same,cell count,Jurkat [2],0.296 ± 0.11
CC(C)[C@H]1CC[C@H](C(=O)N[C@H](Cc2ccccc2)C(=O)O)CC1 [Nateglinide] (concentration: 25 µM),mean cell size,Jurkat [1],0.966 ± 0.063
same,cell count,Jurkat [2],0.883 ± 0.14
N=C(N)c1ccc(OCCCCCOc2ccc(C(=N)N)cc2)cc1 [Pentamidine Isethionate] (concentration: 25 µM),mean cell size,Jurkat [1],0.878 ± 0.021
same,cell count,Jurkat [2],0.601 ± 0.055
Cc1oncc1C(=O)Nc1ccc(C(F)(F)F)cc1 [Leflunomide] (concentration: 25 µM),mean cell size,Jurkat [1],1.07 ± 0.025
same,cell count,Jurkat [2],0.606 ± 0.038
CC[C@H]1OC(=O)[C@H](C)[C@@H](O[C@H]2C[C@@](C)(OC)[C@@H](O)[C@H](C)O2)[C@H](C)[C@@H](O[C@@H]2O[C@H](C)C[C@H](N(C)C)[C@H]2O)[C@](C)(OC)C[C@@H](C)C(=O)[C@H](C)[C@@H](O)[C@]1(C)O [Clarithromycin] (concentration: 25 µM),mean cell size,Jurkat [1],0.977 ± 0.057
same,cell count,Jurkat [2],1.05 ± 0.078
Nc1ccn([C@@H]2O[C@H](CO)[C@@H](O)C2(F)F)c(=O)n1 [Gemcitabine·HCl] (concentration: 25 nM),mean cell size,Jurkat [1],1.12 ± 0.024
same,cell count,Jurkat [2],0.427 ± 0.09
CCC(=O)OC(OP(=O)(CCCCc1ccccc1)CC(=O)N1C[C@H](C2CCCCC2)C[C@H]1C(=O)O)C(C)C (stereo partly specified) [Fosinopril·Na] (concentration: 25 µM),mean cell size,Jurkat [1],0.974 ± 0.054
same,cell count,Jurkat [2],0.562 ± 0.12
CN(C)CC/C=C1/c2ccccc2COc2ccc(CC(=O)O)cc21 [Olopatadine] (concentration: 25 µM),mean cell size,Jurkat [1],0.976 ± 0.029
same,cell count,Jurkat [2],0.929 ± 0.1
CC(C)(C)NC(=O)[C@@H]1C[C@@H]2CCCC[C@@H]2CN1C[C@@H](O)[C@H](Cc1ccccc1)NC(=O)[C@H](CC(N)=O)NC(=O)c1ccc2ccccc2n1 [Saquinavir Mesylate] (concentration: 25 µM),mean cell size,Jurkat [1],0.963 ± 0.0039
same,cell count,Jurkat [2],0.648 ± 0.065
CNC(=O)c1cnn(-c2nc(N)c3ncn([C@@H]4O[C@H](CO)[C@@H](O)[C@H]4O)c3n2)c1 [Regadenoson] (concentration: 25 µM),mean cell size,Jurkat [1],0.991 ± 0.035
same,cell count,Jurkat [2],0.883 ± 0.11
CN(C)CCOC(=O)C(c1ccccc1)C1(O)CCCC1 (stereo unspecified) [Cyclopentolate] (concentration: 25 µM),mean cell size,Jurkat [1],0.996 ± 0.057
same,cell count,Jurkat [2],0.596 ± 0.08
Nc1cccc2c1CN(C1CCC(=O)NC1=O)C2=O (stereo unspecified) [Lenalidomide] (concentration: 25 µM),mean cell size,Jurkat [1],0.951 ± 0.021
same,cell count,Jurkat [2],1.03 ± 0.11
C=C(c1ccc(C(=O)O)cc1)c1cc2c(cc1C)C(C)(C)CCC2(C)C [Bexarotene] (concentration: 2.5 µM),mean cell size,Jurkat [1],0.942 ± 0.017
same,cell count,Jurkat [2],0.955 ± 0.09
CCNC(=O)CCC/C=C\C[C@@H]1[C@@H](/C=C/[C@@H](O)CCc2ccccc2)[C@H](O)C[C@@H]1O [Bimatoprost] (concentration: 25 µM),mean cell size,Jurkat [1],0.87 ± 0.025
same,cell count,Jurkat [2],0.307 ± 0.091
CC(C)(C)C(=O)OCOP(=O)(COCCn1cnc2c(N)ncnc21)OCOC(=O)C(C)(C)C [Adefovir Dipivoxil] (concentration: 25 µM),mean cell size,Jurkat [1],1.3 ± 0.043
same,cell count,Jurkat [2],0.23 ± 0.019
COc1cc([C@@H]2c3cc4c(cc3[C@@H](O[C@@H]3O[C@@H]5CO[C@@H](c6cccs6)O[C@H]5[C@H](O)[C@H]3O)[C@H]3COC(=O)[C@H]23)OCO4)cc(OC)c1O [Teniposide] (concentration: 25 nM),mean cell size,Jurkat [1],1.25 ± 0.033
same,cell count,Jurkat [2],0.478 ± 0.044
CC(C)(O)c1ccccc1CC[C@@H](SCC1(CC(=O)O)CC1)c1cccc(/C=C/c2ccc3ccc(Cl)cc3n2)c1 [Montelukast·Na] (concentration: 25 µM),mean cell size,Jurkat [1],1.02 ± 0.077
same,cell count,Jurkat [2],0.476 ± 0.16
CO[C@H]1/C=C/O[C@@]2(C)Oc3c(C)c(O)c4c(O)c(c(/C=N/N5CCN(C6CCCC6)CC5)c(O)c4c3C2=O)NC(=O)/C(C)=C\C=C\[C@H](C)[C@H](O)[C@@H](C)[C@@H](O)[C@@H](C)[C@H](OC(C)=O)[C@@H]1C [Rifapentine] (concentration: 25 µM),mean cell size,Jurkat [1],0.887 ± 0.025
same,cell count,Jurkat [2],0.275 ± 0.088
CCCC(=O)O[C@]1(C(=O)COC(C)=O)CC[C@H]2[C@@H]3C[C@H](F)C4=CC(=O)C=C[C@]4(C)[C@@]3(F)[C@@H](O)C[C@@]21C [Difluprednate] (concentration: 25 µM),mean cell size,Jurkat [1],0.935 ± 0.037
same,cell count,Jurkat [2],0.605 ± 0.14
C=C[C@H]1CN2CC[C@H]1C[C@H]2[C@H](O)c1ccnc2ccc(OC)cc12 [Quinine·HCl·H2O] (concentration: 25 µM),mean cell size,Jurkat [1],1.06 ± 0.055
same,cell count,Jurkat [2],0.637 ± 0.18
c1ccc2c(CC3=NCCN3)cccc2c1 [Naphazoline·HCl] (concentration: 25 µM),mean cell size,Jurkat [1],0.94 ± 0.024
same,cell count,Jurkat [2],0.864 ± 0.024
